# High-throughput results from PubChem BioAssay.
# GC-A act – GC-A (human) enzyme activation; P16066; HEK293 GC-A cells, cGMP TR-FRET, EC30 ANP; 0% at EC30 ANP, 100% saturating ANP; activation, % at 10 µM; hit rate 0.14% among 370,000; in the data active = activation above about 40%
# Target sequence (P16066 whole entry, looked up): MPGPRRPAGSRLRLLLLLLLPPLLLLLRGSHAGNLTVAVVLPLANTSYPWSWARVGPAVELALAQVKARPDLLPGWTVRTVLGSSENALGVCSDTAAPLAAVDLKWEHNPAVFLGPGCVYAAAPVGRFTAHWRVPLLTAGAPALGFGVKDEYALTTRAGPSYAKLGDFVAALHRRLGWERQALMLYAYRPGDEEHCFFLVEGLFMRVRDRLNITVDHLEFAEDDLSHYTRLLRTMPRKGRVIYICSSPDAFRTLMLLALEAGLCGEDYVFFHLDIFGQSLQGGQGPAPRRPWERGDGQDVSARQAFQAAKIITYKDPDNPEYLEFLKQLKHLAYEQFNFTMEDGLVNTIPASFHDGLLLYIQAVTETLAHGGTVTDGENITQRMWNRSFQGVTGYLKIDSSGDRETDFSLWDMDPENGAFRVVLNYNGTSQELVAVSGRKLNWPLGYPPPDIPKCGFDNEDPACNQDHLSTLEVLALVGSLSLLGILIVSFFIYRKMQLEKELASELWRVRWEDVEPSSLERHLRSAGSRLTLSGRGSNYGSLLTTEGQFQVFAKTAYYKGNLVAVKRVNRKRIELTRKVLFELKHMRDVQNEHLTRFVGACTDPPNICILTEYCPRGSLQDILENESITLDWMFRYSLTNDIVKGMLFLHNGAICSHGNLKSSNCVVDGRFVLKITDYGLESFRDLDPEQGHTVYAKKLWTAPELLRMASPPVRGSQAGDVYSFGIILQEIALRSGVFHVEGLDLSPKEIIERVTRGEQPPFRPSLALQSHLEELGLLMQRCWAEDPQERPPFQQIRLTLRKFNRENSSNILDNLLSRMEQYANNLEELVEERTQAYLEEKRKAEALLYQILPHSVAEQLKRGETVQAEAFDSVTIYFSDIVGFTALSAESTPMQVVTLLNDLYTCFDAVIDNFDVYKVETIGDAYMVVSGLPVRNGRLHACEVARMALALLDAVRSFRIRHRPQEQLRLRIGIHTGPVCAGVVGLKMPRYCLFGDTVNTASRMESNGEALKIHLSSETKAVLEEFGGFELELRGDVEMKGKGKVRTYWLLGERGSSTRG
# GC-B act – GC-B (human) receptor activation; HEK293-GC-B cells, CNP EC30, cGMP TR-FRET; 0% at EC30 CNP, 100% saturating CNP; activation, % at 10 µM; hit rate 0.11% among 370,000;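 active = activation at 10 µM reaching about 35% in either raw or pattern-adjusted values, limit read from the data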
# HIF act – HIF pathway transcriptional activation; U2OS HRE-luciferase reporter, luminescence; normalized: DMSO 0%, desferrioxamine 100%; activation, % at 7.5 µM (by protocol); hit rate 0.32% among 300,000; AID 1910;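 active = mean activation of at least 10% of the iron chelator positive control signal, with at least half of replicates also reaching 10%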
# proKLK7 act – proKLK7 (human) activation, primary screen; P49862; purified proKLK7, EDANS-DABCYL substrate fluorescence; 100% is mature enzyme control, 0% vehicle; activation, % at 7 µM; hit rate 0.9% among 370,000; AID 652039;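 active = activation above the mean of all tested compounds plus 3 SD, computed per campaign excluding outliers beyond control limits, cut at about 13% in these data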
# proKLK7 act conf – confirmation of human kallikrein-7 zymogen activators | activation, % at 7 µM | purified proKLK7, EDANS-DABCYL substrate fluorescence; scaled: vehicle 0, mature enzyme 100 | shares compounds with proKLK7 act | hit rate 68% among 3,200;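 active = activation, as change over the incubation, above the mean of all tested compounds plus 3 SD, cut at about 13% in these data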
# EDANS interfere – fluorescence interference counter-screen for KLK7 activators; hit rate 80% among 3,200; shares compounds with proKLK7 act; EDANS-DABCYL substrate fluorescence interference, no enzyme, 4 h; solvent 0%, active enzyme control 100%; activation, % at 7 µM;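 active = activation above the all-compound mean plus 3 SD, ignoring values outside control-based bounds, cut at about 4.8% in these data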;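 also: value is the 4 h activation minus the activation read at time zero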
# EDANS interf – optically interferes with EDANS-DABCYL fluorescence, kallikrein-7 activator counter-screen; EDANS-DABCYL peptide fluorescence interference, no enzyme; AID 720493; hit rate 20% among 250; EC50, µM; shares compounds with proKLK7 act;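 active = compounds that raise the fluorescence signal in this interference counterscreen, with EC50 at or below 10 µM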;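 also: intact quenched peptide substrate alone read at 355 nm excitation and 520 nm emission; signal is fluorescence gain from T0 to T4 after four hours at room temperature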
# * hit, by the source's call; i = inactive; . = not tested or not shown. A selection: hits, their analogues and other compounds. The true share with any hit is near 1.3%.
SMILES,GC-A act,GC-B act,HIF act,proKLK7 act,proKLK7 act conf,EDANS interfere,others
O=C(OCC(=O)N1CCC(Cc2ccccc2)CC1)c1ccccc1NCCO,4.1,-0.8,-0.7,-9.6,.,.,
O=C(O)c1ccc(N/N=C/C2=Cc3ccccc3OC2)cc1,4.0,-6.0,2.6,14.5*,4.3,11.0*,
CSC[C@H](NC(=O)COc1cc2c(c3oc(=O)c(C)c(C)c13)CCC(C)(C)O2)C(=O)O,1.6,1.4,0.4,60.2*,62.4*,70.3*,
CN(C(=O)C1CCOC1)c1nnc(-c2ccncc2)s1 (stereo not given),3.6,1.3,1.7,45.6*,64.9*,70.1*,
COc1ccc2c(c1)CCC1(C)CC(=O)C(Br)=C21 (stereo not given),-4.5,-10.8,.,124.3*,71.3*,75.7*,
C=CCN1[C@H](C)COc2cccc(N3CCSCC3)c2S1(=O)=O,-1.5,-6.2,.,0.3,.,.,
CC[C@]12c3[nH]c4cc(-c5ccco5)ccc4c3CCN1C(=O)[C@@H](CC(=O)NCc1ccc(OC)c(OC)c1)C[C@@H]2C(=O)N1CCN(C(=O)c2ccco2)CC1,2.4,0.7,.,122.3*,62.9*,74.2*,
C[C@H]1[C@H](NC(=O)c2ccc(C(C)(C)C)cc2)CC[C@@]23CCCN2C(=O)CCC[C@@H]13,-2.6,1.8,.,.,.,.,
C/C(=N\NC(=O)CN1CCCCC1)c1cccc([N+](=O)[O-])c1,-0.2,2.0,0.0,0.2,.,.,
CCN1Cc2nnn(CC3CCCCC3)c2-c2ccccc2S1(=O)=O,-6.8,-5.4,.,-0.3,.,.,
Nc1ccc2nc(-c3cccs3)[nH]c2c1,.,.,0.7,73.0*,67.1*,69.2*,
COC(=O)[C@]12C[C@H](CC(=O)N3CCCCC3)C(=O)N(Cc3cccc4ccccc34)C1=C[C@H](COCc1ccccc1)O[C@@H]2C,-1.9,-3.4,.,-0.1,.,.,
COc1ccc(S(=O)(=O)NCCc2cn3nc(C)c(C)nc3n2)cc1,5.8,1.8,0.0,32.0*,71.1*,76.8*,
Cc1ccc(CNC(=O)c2cc3c(=O)n4ccccc4nc3n(CC3CCCO3)c2=N)cc1 (stereo not given),.,.,-0.4,.,.,.,
CC(C)CN1C(=O)c2ccc(NC(=O)c3ccco3)cc2C1=O,1.7,4.7,3.0,0.5,.,.,
O=C(COC(=O)c1ccccc1NCCO)NCc1cccs1,-5.0,-0.7,0.1,17.6*,19.3*,20.6*,
Nc1ccc2nc(-c3cccnc3)[nH]c2c1,-18.7,-10.4,-0.5,-0.4,.,.,
CCOC(=O)C1=NOC(C(=O)Nc2nccs2)(C(=O)C2CC2)C1 (stereo not given),-1.7,7.1,.,-0.5,.,.,
CC(=O)Nc1sc2c(c1-c1nc3ccccc3s1)CNC2,-16.6,-4.5,.,.,.,.,
CNC(=S)N/N=C/c1ccccc1Cl,3.1,3.0,0.0,0.2,.,.,
COc1ccc(CCNC(=O)c2cc3c(C)nn(-c4ccccc4)c3s2)cc1OC,2.6,5.6,.,0.5,.,.,
CC(C)OC(=O)CC(=O)CSc1nc2c(cc1C#N)CCCCC2,12.3,10.9,1.1,24.4*,79.8*,81.1*,
CNc1cnc(-c2ccsc2)cn1,4.3,3.3,.,14.7*,12.2,11.6*,
Nc1ccc2nc3c(=O)n(C4CCCCC4)c(=O)[nH]c3nc2c1,14.9,-2.9,1.5,14.5*,8.1,7.6*,
C=CC[C@H](CC(=O)N(CCO)Cc1ccccc1)C(=O)NC[C@H](OC(=O)[C@@H](CC=C)CC(=O)OC(C)(C)C)c1ccccc1,-8.2,-9.2,.,0.8,.,.,
SMILES,GC-A act,GC-B act,HIF act,proKLK7 act,proKLK7 act conf,EDANS interfere,others
O=C(NN=C1CCCC1)c1cc(Cl)cc(Cl)c1O,3.0,3.1,-0.6,17.5*,12.2,15.4*,
C[C@]12c3[nH]c4ccccc4c3CCN1C(=O)C(CC(=O)NCc1cccc(C(F)(F)F)c1)C[C@@H]2C(=O)N1CCOCC1 (stereo not given in full),-4.8,-14.3,.,0.3,.,.,
CC1=C(C(=O)Nc2ccccn2)C(c2cn(C)nc2C)C2=C(CCCC2=O)N1 (stereo not given),5.8,-1.4,0.3,15.5*,19.2*,20.7*,
C=CCOC(=O)COc1ccc2c(C)c(C)c(=O)oc2c1,6.2,0.4,-0.2,14.9*,10.7,14.1*,
Cc1c(O)ccc2c(CC(=O)N[C@@H](Cc3ccc(O)cc3)C(=O)O)cc(=O)oc12,7.5,2.5,0.9,39.5*,64.6*,68.5*,
COc1ccc(/C=C(/CC(=O)NCc2ccc(Cl)cc2)c2nc3ccccc3s2)cc1,-1.2,4.4,0.7,28.0*,68.3*,57.4*,EDANS interf=2.42*
COCCCNC(=O)c1ccc2nc3ccccc3c(=O)n2c1,7.4,2.0,.,30.8*,60.0*,67.9*,
Cc1ccc2nc3c(cc(C(=O)NCCN4CCOCC4)c(=N)n3CCCN3CCOCC3)c(=O)n2c1,.,.,0.3,.,.,.,
O=C1CC(c2ccc(O)c(O)c2)Oc2c1ccc(O)c2O (stereo not given),2.8,5.1,.,16.3*,7.7,7.7*,
CS(=O)(=O)c1ccc(-c2sc3cc4c(cc3c2C(=O)NN2CCOCC2)OCO4)cc1,3.1,-1.3,.,43.4*,34.5*,27.5*,EDANS interf=>69.5
C=CCNC(=S)NNC(=O)c1cccn(Cc2cccc(Cl)c2)c1=O,-0.3,5.3,-1.0,26.6*,42.5*,43.9*,
CCCc1cc(NCCCN(C)C)n2c(nc3ccccc32)c1C#N,-18.3,-12.1,-1.2,83.4*,12.4,20.4*,
CCCc1cc(NCc2ccccn2)n2c(nc3ccccc32)c1C#N,1.5,6.5,-0.9,-6.5,.,.,
Cc1oc2c(CN3CCCC3)c(O)ccc2c(=O)c1Oc1ccccc1Br,7.9,4.0,-0.2,82.6*,55.8*,76.0*,
Cc1[nH]n(-c2ccccc2)c(=O)c1C=Nc1cccc(F)c1,-2.2,-4.2,1.2,0.3,.,.,
O=c1[nH]c2ccccc2nc1-c1cccs1,-2.8,-1.1,4.4,31.6*,31.7*,42.5*,
Cc1ccc(-c2nc3ncccc3o2)cc1N,3.9,-1.0,2.2,0.3,.,.,
